In PubChem BioAssay (NCI):
“And” between values parts separate entries of the source, which are not always exact repeats. Identical values can stand only once. Compounds without any hit were thinned out: in the full panel of roughly 83,000, 20% have a hit.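 Method: cells in 96-well plates; compound added at one concentration; 48 h incubation; percent growth measured; values under 10 scored active.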 The source made the active and inactive calls.

tested on: SK-MEL-2 melanoma; test: NCI-60 one-dose screen, 48 h (100 = growth as untreated, 0 = no growth, -100 = all killed); conditions: 10 µM unless noted

SMILES	growth
COc1ccc(-c2nc3ccccc3n2CC(=O)N=Nc2c(O)[nH]c3ccc(OC)cc23)cc1	23.9% (inactive)
COc1cc(NC(=O)C(C)C)ccc1C(=O)NC(=S)Nc1ccc(S(N)(=O)=O)cc1	97.4% (inactive)
COc1cc(C2CC(c3cc(OC)c(OC)c(OC)c3)=Nc3c(N)nc(N)nc3N2)ccc1Oc1nc(Nc2ccc(F)cc2)nc(N(C)C)n1 (centres undefined)	82.7% (inactive)
COc1ccc(C2=NN(C(=O)[C@H]3[C@@H](c4ccco4)c4sc(=O)[nH]c4S[C@@H]3C)C(c3ccc4ccccc4c3)C2)cc1 (some centres undefined)	32.3% (inactive)
O=C(CSc1nc2c(c(=O)[nH]1)CCCC2)Nc1ccccc1C(=O)O	98.9% (inactive)
O=C1c2cccc3c(N4CCN(c5ccccc5)CC4)ccc(c23)C(=O)N1c1cccc(-c2nn(-c3ccccc3)cc2-c2nc3ccccc3s2)c1	106% (inactive)
N#CCc1nnc(NC(=O)c2ccc(-n3c(=O)[nH]c4ccccc4c3=O)cc2)s1	97.7% (inactive)
CCOC(=O)/C(F)=C/C1CC1C(c1ccccc1)c1ccccc1 (centres undefined)	86.3% (inactive)
Cc1ccc(S(=O)(=O)N(CCn2ccnc2[N+](=O)[O-])CCn2ccnc2[N+](=O)[O-])cc1	105% (inactive)
CC(C)(C)C(=O)c1c2c(c3ccc4c5ccccc5ccc4n13)C(=O)c1ccccc1C2=O	104% (inactive)
O=C(N=Nc1c(O)[nH]c2ccc(Cl)cc12)c1ccc2nc(-c3ccc(Cl)cc3)[nH]c2c1	11.8% (inactive)
COc1ccc(NC(=O)Cn2c(/C=C/c3cccc(OC)c3)nc3ccccc3c2=O)cc1	87.9% (inactive)
Cc1cccc(/C=C/c2ccc(NC(=S)NCCCCN(C)C)cc2)c1	-79.6% (active)
Cc1ccc(C(=O)C[n+]2cccc3c4ccccc4ccc32)cc1	36.5% (inactive)
c1ccc(CSc2nnc(-c3ccc4nc(-c5ccccc5)[nH]c4c3)o2)cc1	57.5% (inactive)
O=C(Nc1ccc(-c2ccc3c(c2)NC(=O)/C3=C\c2ccc[nH]2)cc1)Nc1cccc(Cl)c1	-52.8% (active)
N#Cc1c(-c2ccc(F)cc2)nc(SCc2ccc(F)cc2)nc1N1CCNCC1	-73% (active)

SMILES	growth
Cc1cc(C2(c3cc(C)c(OCC(O)CNc4c(C)n(C)n(-c5ccccc5)c4=O)cc3C(C)C)OC(=O)c3ccccc32)c(C(C)C)cc1OCC(O)CNc1c(C)n(C)n(-c2ccccc2)c1=O (centres undefined)	-5.35% (active)
O=CNc1cccc(-n2cnc3cc(-c4ccc(O)cc4)ccc32)c1	79.2% (inactive)
COc1ccc(S(=O)(=O)Nc2ccc(-c3ccc4c(c3)NC(=O)/C4=C\c3ccc[nH]3)cc2)cc1OC	46.6% (inactive)
CC(=O)Nc1cccc(-n2c(COc3ccc(Br)cc3)nc3ccccc32)c1	95.4% (inactive) and 112% (inactive)
CCCCNC(=S)Nc1ccc(OCc2nc3ccc(Cl)cc3[nH]2)cc1	7.47% (active)
COc1ccc(OC)c(Cn2cc(C#N)c(N)c2C(=O)c2ccc(Br)cc2)c1	4.44% (active)
NCCCCn1c(SCCc2c[nH]c3ccccc23)nnc1-c1ccc2ccccc2n1	-73.5% (active)
COc1cc(CNC(=O)C[C@H](C)CCC=C(C)C)ccc1OCc1cn(-c2ccccc2Cl)nn1	53.3% (inactive)
NS(=O)(=O)c1ccc(N2N=C(c3ccc(NC(=O)Nc4ccccc4)cc3)CC2c2ccc(Br)cc2)cc1 (centres undefined)	-75.8% (active)
COc1ccc(NC(=O)CSc2nnc(-c3ccc(-c4nc5ccc(Cl)cc5[nH]4)cc3)o2)cc1	39.4% (inactive)
CC1=C(C(=O)OCc2ccccc2)C(c2ccc(N(C)C)cc2)n2c(nc3ccccc32)N1 (centres undefined)	96.5% (inactive)
NS(=O)(=O)c1ccc(Nc2nc(N/N=C/c3cc(Br)c(O)c(Br)c3)nc(Nc3ccccc3)n2)cc1	-5.4% (active)
COc1cccc(NC(=O)c2ccc(NC(=O)CCl)s2)c1	79.6% (inactive)
Cc1oc(-c2ccccc2)nc1CN[C@@H]1C[C@@H]2C[C@H]([C@H]1C)C2(C)C	85.7% (inactive)
C=CC(=O)Nc1ccc(C(=O)/C=C/c2ccc(N(C)C)cc2)c(O)c1	3.4% (active)
COc1cc(/C=C/C(=O)c2cnn(-c3cc(=O)[nH]c4ccc(Cl)cc34)c2C)cc(OC)c1OC	-80.6% (active)
COc1cc(C=O)ccc1Oc1nc(Nc2ccc(F)cc2)nc(N(C)C)n1	62.6% (inactive) and 85.2% (inactive)
